From PubChem
IL-1B inflam inh: blocks inflammasome-driven IL-1 beta release | AID 743279 | THP-1 LPS/ATP IL-1B secretion, AlphaLISA, 16 h; active compounds read low | activity change, % at 57.5 µM | hit rate 4.7% among 360,000; in the data active = activity change below about -50%; inconclusive = mostly about -30% to -49%
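THP-1 cells pretreated 1 hr with compounds (up to 57.5 uM final), then stimulated with LPS (250 ng/mL final) plus ATP (1.25 mM final); secreted IL-1B measured by AlphaLISA after 16 hr, decreased signal indicating inhibition.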
DT40 TDP1 CPT: growth inhibition of DT40 Tdp1-/-;hTDP1 cells with camptothecin (screen for TDP1 inhibitors) | Potency, µM (series often up to 46.2 µM), most hits filed as inhibitors | hit rate 12% among 420,000 | chicken DT40 Tdp1-/-;hTDP1 cells + 20 nM CPT, ATP luminescence, 48 h; note: nearly all actives have a fitted effect of over 55% in size
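Chicken DT40 Tdp1-/- cells complemented with human TDP1, 400 cells/well, exposed to compounds plus 20 nM camptothecin for at least 48 h at 37 C; viability read as ATP content by CellTiter-Glo luminescence.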
HT1080 IDH1KD tx: HT-1080 IDH1 knockdown cell toxicity (counter line); AID 686971; Potency, µM (series often up to 46.1 µM), hits mostly cytotoxic; HT-1080 IDH1 knockdown viability, ATP luminescence, 48 h; hit rate 2% among 360,000
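Using the IDH1-knockdown HT-1080 line run in the same batch and compound series as the NT line, viability after 48 h at 37 °C was determined by CellTiter-Glo luminescence and expressed as % activity.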
TDP1 cell noCPT: qHTS for Inhibitors of human tyrosyl-DNA phosphodiesterase 1 (TDP1): qHTS in cells in absence of CPT | DT40 Tdp1-/- hTDP1 cells, no CPT, ATP luminescence, 48 h | Potency, µM (doses to about 46.2 µM), actives largely listed as inhibitors | hit rate 15% among 420,000; note: nearly all actives have a fitted effect of over 55% in size
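Chicken DT40 Tdp1-/- cells stably complemented with human TDP1 were seeded at 400 cells/well with DMSO in place of 20 nM camptothecin. After compound pinning, cells grew at least 48 hr at 37 °C; viability read by CellTiter-Glo luminescence.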
HT1080NT lethal: kills 2HG-producing HT-1080-NT fibrosarcoma cells | Potency, µM (series often up to 46.1 µM), most hits filed as cytotoxic | HT-1080-NT fibrosarcoma viability, CellTiter-Glo ATP luminescence, 48 h | hit rate 1.6% among 360,000;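 note: NT is the 2HG producing partner of a matched IDH1 knockdown line; nearly all actives have a fitted effect of over 55% in size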
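Compounds were tested in concentration-response format on HT-1080-NT cells for 48 hours at 37 degrees C. Cell viability came from CellTiter-Glo luminescence; curves were classified by r2, response magnitude and activity.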
Numbers stand for hits; i = inactive; ? = inconclusive; nt = not tested or not shown. An excerpt weighted towards active compounds, which were near 19% of everything screened. Unless noted, calls come from the whole dose curve; as a rule, active = well fitted curve in the direction sought with a large enough effect; inconclusive = small, poorly fitted or top-dose-only effect, or another doubt; inactive = no such curve, though single readings can be large; an effect the other way counts as inactive or inconclusive.

SMILES	IL-1B inflam inh	DT40 TDP1 CPT	HT1080 IDH1KD tx	TDP1 cell noCPT	HT1080NT lethal
COc1ccccc1C(=O)NC(=S)Nc1ccc(N2CCN(C(=O)c3ccco3)CC2)cc1	?	?	i	15µM	i
CN(C)c1ccc(N=Cc2nc(-c3ccccc3)oc2OC(=O)c2cccc(Br)c2)cc1	?	?	i	16.4µM	i
CCOc1ccc(CCN2C(=S)N([C@@H](CC(C)C)CN3CCC[C@@H]3CN3C(=S)NC[C@@H]3CC(C)C)C[C@@H]2Cc2ccc(O)cc2)cc1	nt	9.2µM	16µM	12µM	23µM
CC(=O)NCCNC(=O)C1Cc2c(-c3ccccc3)ccnc2O1 (centres undefined)	i	i	i	i	i
C[C@@H]1CN([C@H](C)CO)S(=O)(=O)c2ccc(C#Cc3ccccc3F)cc2O[C@H]1CN(C)C(=O)c1ccc2c(c1)OCO2	-74	18µM	?	6.5µM	?
O=C(c1ccccc1)N1N=C(c2ccccc2O)CC1c1ccccc1 (centres undefined)	i	21µM	i	?	i
S=c1nc(C2CCCCC2)n(-c2ccccc2)[nH]1	i	?	i	23µM	i
Cc1cc2nc(N3C(=O)CNC3=S)sc2cc1C	-97	?	i	5.8µM	i
Cc1cccc(NC(=O)CSc2nc(-c3ccco3)nc3cc(=O)[nH]n23)c1	nt	i	nt	i	nt
C#CCOCCOCCOCCNc1nc(N2CCN(C(=O)CCCCCCCCCCNC(=O)[C@@H](CCSC)n3cc(CCO)nn3)CC2)nc(N2CCN(C(=O)CCCCCCCCCCNC(=O)[C@H](CO)n3cc(CCCCCN)nn3)CC2)n1	-82.2	?	?	?	?
CCOc1cccc(C(=O)NC(=S)Nc2ccc(N3CCN(CC)CC3)cc2)c1	?	?	?	23µM	?
COc1ccc2ncc3c(-c4ccccc4)nn(-c4ccc(C)c(C)c4)c3c2c1	nt	12µM	nt	9.2µM	nt
CCOC(=O)C1(CC2CC2)CCN(Cc2cnc(-c3ccc(OC)cc3)nc2)CC1	i	?	?	16.4µM	i
Cc1c(CN(C)C)c2c(n1Cc1ccccc1)C(=O)c1ccccc1-2	-63	?	16µM	?	23µM
OCCN1CCN(Cc2ccc3c(c2)CN(Cc2cccn2-c2ccccn2)CCO3)CC1	nt	i	nt	i	nt
S=c1[nH]nc(Cc2noc3ccccc23)n1-c1ccccc1	i	?	i	?	i
COc1ccc(C(=O)Nc2ccc3oc(-c4cccnc4)nc3c2)cc1	nt	i	nt	?	nt
Cn1c(=O)[nH]c(NCCc2ccc(O)cc2)c([N+](=O)[O-])c1=O	i	i	i	i	i
Cc1ccc(C)c(OCC(=O)OCC(=O)Nc2c(C)nn(-c3ccccc3)c2C)c1	i	i	i	i	i
Cc1ccc(C(=O)NC(=S)Nc2ccccc2N2CCOCC2)cc1C	i	26µM	?	?	?
CCCC1=Nc2cc(C(=O)NCc3ccccc3)ccc2Sc2ccccc21	nt	4.1µM	nt	3.3µM	nt
C[C@H](c1ccccc1)N1C[C@H](COCc2ccccc2)Oc2cc(N3CCC[C@H]3CO)ccc2S1(=O)=O	i	?	i	?	i
Cc1ccc(NC(=O)CSc2nnc(Cc3ccccc3)c(=O)[nH]2)c(C)c1	i	i	i	?	i
CCc1ccc(CN(C)C(=O)c2cccc(S(=O)(=O)Nc3ccccc3OC)c2)cc1	i	?	i	?	i
CS(=O)(=O)N1CCC(C(=O)NCc2ccc(F)cc2)CC1	i	i	i	i	i
SMILES	IL-1B inflam inh	DT40 TDP1 CPT	HT1080 IDH1KD tx	TDP1 cell noCPT	HT1080NT lethal
N#Cc1c(-c2ccccc2)c(-c2ccccc2)nn(CC(=O)NNC(=O)Nc2ccc(Cl)cc2)c1=O	nt	?	5.8µM	23.1µM	6.51µM
OC(CNCCc1ccccc1)COc1ccc(OCC(O)CNCCc2ccccc2)cc1 (centres undefined)	-91	i	23µM	16µM	?
Cc1cccc(C)c1OCC(O)CN1CCN(c2ccccc2)CC1 (centres undefined)	i	?	i	?	i
CC(CNC(=O)c1ccccc1[N+](=O)[O-])NC(=O)c1ccccc1[N+](=O)[O-] (centres undefined)	i	i	i	i	i
CCOC(=O)c1ccc(NC(=O)c2c(N)n(Cc3ccccc3)c(=O)[nH]c2=O)cc1	i	16µM	i	i	i
Cc1ccc(C(=O)c2oc3ccccc3c2N)cc1	i	16µM	i	?	?
Cn1c(-c2ccccc2)cc2onc(-c3ccccc3)c2c1=O	i	15µM	i	21µM	i
O=C(Nc1ccc(O)c2c(=O)cc(-c3cccc(Cl)c3)oc12)c1ccccc1Cl	i	?	i	21µM	i
O=[N+]([O-])c1cc(-c2ccc(/C=N/c3nc4ccccn4c3-c3ccco3)o2)ccc1Cl	?	?	i	23µM	i
Cc1ccc(-c2nnn(CC(=O)N(Cc3cccs3)C(C(=O)NCC3CCCO3)c3ccco3)n2)o1 (centres undefined)	i	i	i	i	i
CCC1CCCCN1C(=O)COc1ccc(N(C)S(=O)(=O)c2ccc(C)cc2)cc1 (centres undefined)	i	21µM	i	15µM	i
COCC(C)n1c(SCc2nc(N)nc(Nc3ccccc3C)n2)nc2ccccc2c1=O (centres undefined)	?	16µM	i	?	i
COc1cc(CN2CCCC(C(=O)c3ccccc3SC)C2)cc(OC)c1 (centres undefined)	i	15µM	?	?	?
Cc1cc(Cl)cc(Br)c1OCCCN1C(=O)NC(C)(C)C1=O	i	i	i	i	i
COc1ccc(CNC(=O)c2ccc(NC(=O)N3CCSc4ncccc43)cc2)cc1OC	nt	i	nt	i	nt
CCOC(=O)N1CCC(NS(=O)(=O)c2cc3c(cc2Cl)NC(=O)CO3)CC1	i	18.4µM	i	23.1µM	i
Cc1ccc2cc(C#N)c(NCc3ccco3)nc2c1	i	23µM	?	?	i
COC(=O)c1c(NC(=O)CC2SC(N)=NC2=O)sc2c1CCC(C)C2 (centres undefined)	?	i	i	?	i
COc1ccc(C2=C(c3ccc(OC)c(OC)c3)CN3CCCCC3C2)cc1 (centres undefined)	i	?	i	?	i
CC1(C(=O)NS(=O)(=O)Cc2ccccc2)CCN1C(=O)C1(c2ccc(Cl)cc2)CC1 (centres undefined)	i	i	i	i	i
CC1(C)CC(=O)C=C(c2cccc3c2sc2ccccc23)C1	i	i	i	?	i
CCOc1ccc(Cl)cc1-c1cc(C(=O)NCc2ccccc2)[nH]n1	?	11.6µM	?	?	?
COc1ccc(CNc2cc(-c3cccnc3)ncn2)c(OC)c1	nt	?	nt	i	nt
Cc1ccc(CC(=O)Nc2nc3ccccc3[nH]2)cc1C	i	3.5µM	i	1.8µM	?
O=C(COc1ccccc1CNCc1ccccc1)Nc1ccccc1	i	?	11µM	18µM	?
O=[N+]([O-])c1ccccc1OC/C(=N\O)c1ccccc1	i	?	i	?	i
Cn1c(=O)[nH]c(=O)c2c1nc(Sc1nc3ccccc3s1)n2Cc1ccccc1	i	8.2µM	?	6.51µM	?
